Screening data as filed in PubChem.
TEAD-YAP inh – TEAD-YAP interaction inhibition | HEK-TIYL cells, TEAD-Gal4/YAP UAS-luciferase luminescence | inhibition, % at 9.12 µM | 640,000 compounds, 1.4% hits | AID 1259422; in the data active means inhibition above about 32%
FBW7 activator – activators of human E3 ligase FBW7. Q969H0. AlphaScreen FBW7–phospho-cyclin E peptide binding, activator screen. normalized activity (activation), % at 26.1 µM. 650,000 compounds, 0.13% hits. AID 1259310; in the data active means normalized activity above about 1.9%;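 further: purified mutant Fbw7 with reduced substrate affinity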
Target sequence (Q969H0 whole entry, looked up): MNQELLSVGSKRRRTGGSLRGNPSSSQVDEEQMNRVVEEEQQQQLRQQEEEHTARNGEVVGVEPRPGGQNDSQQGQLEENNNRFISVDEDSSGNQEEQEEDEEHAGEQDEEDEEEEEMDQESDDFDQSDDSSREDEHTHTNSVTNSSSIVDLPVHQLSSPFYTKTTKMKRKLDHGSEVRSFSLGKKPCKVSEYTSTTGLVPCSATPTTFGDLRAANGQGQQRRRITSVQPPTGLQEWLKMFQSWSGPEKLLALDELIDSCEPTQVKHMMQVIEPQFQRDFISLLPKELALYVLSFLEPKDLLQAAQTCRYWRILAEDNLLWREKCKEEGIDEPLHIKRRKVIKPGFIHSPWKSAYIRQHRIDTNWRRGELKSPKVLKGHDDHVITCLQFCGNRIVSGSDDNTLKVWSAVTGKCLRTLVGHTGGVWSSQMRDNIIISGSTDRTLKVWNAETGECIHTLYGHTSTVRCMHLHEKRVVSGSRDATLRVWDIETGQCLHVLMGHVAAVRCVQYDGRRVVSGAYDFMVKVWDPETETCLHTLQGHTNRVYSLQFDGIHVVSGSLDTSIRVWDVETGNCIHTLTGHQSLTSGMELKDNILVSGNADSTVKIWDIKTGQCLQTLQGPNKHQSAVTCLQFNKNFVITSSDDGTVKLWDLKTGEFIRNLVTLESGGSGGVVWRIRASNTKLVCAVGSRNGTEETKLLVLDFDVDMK
MITF primary – human MITF inhibition, primary screen; O75030; AlphaScreen MITF homodimerization, bead proximity signal; inhibition, % at 2.6 µM; 650,000 compounds, 0.91% hits; AID 1259374; in the data active means inhibition above about 50%
GPR151 activ – activates the human receptor GPR151; Q8TDV0; PathHunter beta-arrestin GPR151 cells, luminescence; activation, % at 11.2 µM; 650,000 compounds, 1% hits; AID 1508602; in the data active means activation above about 4.9%
GPR151 conf act – confirmation of human GPR151 activators; shares compounds with GPR151 activ; GPR151 PathHunter beta-arrestin cells, luminescence, 90 min; % of EA-reagent control over plate median; activation, % at 11.2 µM; 6,700 tested, under 10 active;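 active means mean percent activation across replicates above the confirmation screen cutoff of 4.91%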
GPR119 ag – GPR119 activation, counter-screen for GPR151 activators | shares compounds with GPR151 activ | GPR119 PathHunter beta-arrestin cells, luminescence, 90 min; 0 = compound-well median, 100 = enzyme-acceptor control | activation, % at 11.2 µM | 6,700 compounds, 0.3% hits | AID 1508611;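 active means mean percent activation in the counterscreen above 29.09%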;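 further: counterscreen on off-target GPR119 to flag nonselective hits from the GPR151 activator screen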
Of the large screens only hits and unclear results are named; the others gave an inactive call (follow-up assays come after a bar, where shown). Most compounds without a hit are left out; they make up all but 3.4% or so of the library.

CCOC(=O)CSc1nnc(NC(=O)c2ccc(C)cc2)s1	none
O=C(N/N=C\c1ccc(F)cc1)c1ccccn1	none
NC(=O)c1ccc(NC(=O)c2ccc3ccccc3c2)cc1	none
CN(CCc1ccccn1)Cc1cccc(Br)c1	none
COc1ccc(C(=O)NCCc2ccc(OC)c(OC)c2)c(OC)c1	none
CC(NS(=O)(=O)c1cc(Cl)ccc1Cl)C(N)=O (centres undefined)	GPR151 activ 5.2 | GPR151 conf act inactive | GPR119 ag inactive
COc1ccc(C(=O)COC(=O)c2ccc3c(c2)C(=O)N(c2ccc(F)cc2)C3=O)cc1	none
COCCNc1nc(-c2ccc(OC)c(OC)c2)no1	GPR151 activ 8.4 | GPR151 conf act inactive | GPR119 ag inactive
CCC(Br)C(=O)NCCc1ccc(OC)c(OC)c1 (centres undefined)	GPR151 activ 5.2 | GPR151 conf act inactive | GPR119 ag inactive
CCCC1CCc2c(sc(NS(=O)(=O)c3ccc(NC(C)=O)cc3)c2C(N)=O)C1 (centres undefined)	GPR151 activ 10 | GPR151 conf act inactive | GPR119 ag inactive
Cc1cc(Br)ccc1S(=O)(=O)N1CCCCC1	none
Cc1ncc([N+](=O)[O-])n1S(=O)(=O)c1ccccc1	none
Nc1ccc(O)c(-c2nc3cc(Cl)ccc3o2)c1	none
NC(=O)c1ccccc1Nc1ccnc(Nc2ccc(N3CCNCC3)cc2)c1	none
Cc1n[nH]c(=O)nc1N/N=C/c1ccc(O)cc1	none
Cc1csc(NC(=O)C2CCC(C)(C(=O)O)C2(C)C)n1 (centres undefined)	GPR151 activ 7.3 | GPR151 conf act inactive | GPR119 ag inactive
Cc1cccc(NC(=O)CN(c2ccc(Br)c(C)c2)S(C)(=O)=O)c1	GPR151 activ 10.1 | GPR151 conf act inactive | GPR119 ag inactive
COc1ccc(C2CNCC2c2nc3ccc(-c4cn[nH]c4)cc3[nH]2)cc1 (centres undefined)	GPR151 activ 6.0 | GPR151 conf act inactive | GPR119 ag inactive
Cc1cc2c(cc1[N+](=O)[O-])C(=O)c1cc3ccccc3nc1-2	none
CCCCCOC(=O)C1=C(C)N(C)C(=O)NC1c1ccccc1Cl (centres undefined)	GPR151 activ 5.0 | GPR151 conf act inactive | GPR119 ag inactive
Cc1ccc(NC(=O)NC(=O)c2cccc(Cn3cc(C(F)(F)F)ccc3=O)c2)nc1	none
O=C1CSC(c2ccccc2[N+](=O)[O-])N1CC12CC3CC(CC(C3)C1)C2 (centres undefined)	none
O=C(Nc1ccc(Br)cc1)c1ccc(N2C(=O)C3C4C=CC(C4)C3C2=O)cc1 (centres undefined)	none
CCOC(=O)c1c(C)n(C)c2ccc(OCC(O)Cn3nnc4ccccc43)cc12 (centres undefined)	GPR151 activ 6.0 | GPR151 conf act inactive | GPR119 ag inactive
Cc1ccc(CN2CCC(N(C)C(C)c3nccs3)CCC2=O)cc1 (centres undefined)	GPR151 activ 5.2 | GPR151 conf act inactive | GPR119 ag inactive
CC1CCN(Cc2ccc([N+](=O)[O-])cc2)CC1	none
CN1CCN(CCCN2c3ccccc3Sc3ccc(S(=O)(=O)N(C)C)cc32)CC1	GPR151 activ 5.4 (no result: TEAD-YAP inh) | GPR151 conf act inactive | GPR119 ag inactive
Cc1cc(Nc2ccc(N3CCOCC3)cc2)nc(Nc2ccc(-n3ccnc3)cc2)n1	TEAD-YAP inh 99.0, GPR151 activ 8.9 | GPR151 conf act inactive | GPR119 ag 63.2
Cc1nc2ccccc2n1CCNS(=O)(=O)c1ccc(F)cc1	GPR151 activ 6.4 | GPR151 conf act inactive | GPR119 ag inactive
O=C(/C=C/c1ccccc1Cl)Nc1ccc2c(c1)C(=O)NC2=O	none
COc1ccc(C)cc1S(=O)(=O)N(CC(=O)N1CCOCC1)Cc1ccccc1	GPR151 activ 12.1 | GPR151 conf act inactive | GPR119 ag inactive
Cc1sc2c(c1C)C(=O)NC(c1cn(Cc3ccccc3)c3ccccc13)N2 (centres undefined)	GPR151 activ 6.1 | GPR151 conf act inactive | GPR119 ag inactive
COc1ccc(NC(=S)Nc2ccc(S(=O)(=O)N3CCOCC3)cc2)c(OC)c1	GPR151 activ 5.2 | GPR151 conf act inactive | GPR119 ag inactive
CCCCN(CC)c1ncnc2scc(-c3ccccc3)c12	GPR151 activ 8.0 | GPR151 conf act inactive | GPR119 ag inactive
O=C(Nc1c2c(nn1-c1ccccc1)CS(=O)(=O)C2)c1cc2ccccc2oc1=O	none
